Measurements from PubChem BioAssay.
Results with a measured potency or affinity are listed apart. Unmarked numbers belong to inactive results. Active and inactive are the calls of the source.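 The calls were made as follows: active = signal drop whose fitted half-maximal concentration is at most twice the top valid dose, in every test run; inconclusive = mixed calls across runs, poor fit, or flat 30 to 70% inhibition; inactive = wrong direction, flat within 30%, or potency beyond limit.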

assay: cytotoxicity in PAX8-dependent RMG-1 cells, dose response, cell-based, cherry-pick (AID 687029); conditions: RMG-1 viability, CellTiterGlo ATP luminescence, 96 h; series mostly up to 35 µM; activity change, negative = inhibition: at the top concentration;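 also: cells exposed to compound for 96 hours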

Row | Structure (SMILES) | activity change, negative = inhibition [%] | outcome
1 | C[C@@H]1CCCCO[C@H](CN(C)Cc2ccc(Cl)c(Cl)c2)[C@H](C)CN([C@@H](C)CO)C(=O)c2cc(NC(=O)Nc3ccc(F)cc3)ccc2O1 | 7.51 | –
2 | C[C@H](CO)N1C[C@H](C)[C@H](CN(C)Cc2ccc(Cl)c(Cl)c2)Oc2c(NS(=O)(=O)c3ccc(Cl)cc3)cccc2C1=O | 29.7 | –
3 | Cc1ccc(S(=O)(=O)Nc2ccc3c(c2)C(=O)N([C@H](C)CO)C[C@@H](C)[C@H](CN(C)S(=O)(=O)c2ccc(Cl)cc2)OCCCC[C@H](C)O3)cc1 | 18.1 | –
4 | C[C@@H]1CN([C@H](C)CO)C(=O)c2cc(NC(=O)Nc3ccc(C(F)(F)F)cc3)ccc2O[C@@H](C)CCCCO[C@H]1CN(C)C(=O)Nc1ccc(F)cc1 | 21.3 | –
5 | Cc1ccc(S(=O)(=O)Nc2ccc3c(c2)C(=O)N([C@@H](C)CO)C[C@H](C)[C@@H](CN(C)C(=O)Nc2ccc(C(F)(F)F)cc2)OCCCC[C@H](C)O3)cc1 | 19.5 | –
6 | Cc1cccc(-c2ccc([C@H]3[C@H](CO)N4CCCCN(S(=O)(=O)c5ccccc5C)C[C@@H]34)cc2)c1 | 24.9 | –
7 | C[C@@H]1CN([C@H](C)CO)C(=O)c2cc(NC(=O)Nc3ccc(F)cc3)ccc2O[C@@H](C)CCCCO[C@H]1CN(C)Cc1ccc(Cl)c(Cl)c1 | 3.82 | –
8 | O=C(Nc1cccc(F)c1)N1CCCCN2[C@@H](CO)[C@@H](c3ccc(-c4ccncc4)cc3)[C@@H]2C1 | 17 | –
9 | C[C@@H]1CCCCO[C@H](CN(C)C)[C@H](C)CN([C@H](C)CO)C(=O)c2cc(NC(=O)Nc3cccc4ccccc34)ccc2O1 | 2.04 | –
10 | C[C@@H]1CN([C@@H](C)CO)C(=O)c2cc(NC(=O)c3ccccc3)ccc2O[C@@H](C)CCCCO[C@H]1CN(C)Cc1ccc(C(F)(F)F)cc1 | -3.18 | –
11 | C[C@@H]1CCCCO[C@H](CN(C)Cc2ccc(C(F)(F)F)cc2)[C@@H](C)CN([C@@H](C)CO)C(=O)c2cc(NS(=O)(=O)c3ccccc3)ccc2O1 | 18.2 | –
12 | O=C(Nc1ccc(C(F)(F)F)cc1)N1C[C@@H]2N[C@H](C1)C2c1ccc(-c2ccccc2)cc1 (some centres undefined) | – | inactive
13 | O=C(C[C@@H]1CC[C@H]2[C@@H](COC[C@@H](O)CN2Cc2cccc(C(F)(F)F)c2)O1)NCc1ccc(F)cc1 | 9.86 | –
14 | C[C@@H]1CN([C@H](C)CO)C(=O)c2cc(NC(=O)Nc3ccc(F)cc3)ccc2O[C@@H](C)CCCCO[C@H]1CN(C)C(=O)Nc1ccc(F)cc1 | 9.15 | –
15 | O=S(=O)(c1ccc(F)cc1)N1C[C@H]2[C@@H](c3ccccc31)[C@H](CO)N2Cc1ccccc1Cl | 24.4 | –
16 | C[C@@H]1CN([C@@H](C)CO)S(=O)(=O)c2ccc(C#C[C@@H](C)O)cc2O[C@@H]1CN(C)Cc1ccc(-c2ccccc2)cc1 | 11.4 | –
17 | C[C@H]1CN([C@@H](C)CO)C(=O)CCCn2nncc2CO[C@@H]1CN(C)C(=O)Nc1ccc(-c2cccs2)cc1 | 20.8 | –
18 | Cc1ccc(S(=O)(=O)Nc2cccc3c2O[C@@H](CN(C)C(=O)Nc2ccc(C(F)(F)F)cc2)[C@@H](C)CN([C@H](C)CO)C3=O)cc1 | 28.8 | –
19 | COc1ccc(CN2[C@H](CO)[C@H]3c4ccccc4NC[C@H]32)cc1 | 16.7 | –
20 | CCCN1[C@H](C(=O)N2CCOCC2)[C@@H](CO)[C@@H]2Cn3c(ccc(/C=C/c4ccccc4)c3=O)[C@@H]21 | 34 | –
21 | O=C(C[C@@H]1C[C@H]2c3cc(NC(=O)C4CCOCC4)ccc3O[C@H]2[C@H](CO)O1)NCc1ccc(Oc2ccccc2)cc1 | 5.84 | –
22 | C[C@@H]1CN([C@H](C)CO)C(=O)c2cc(NC(=O)c3ccncc3)ccc2O[C@@H](C)CCCCO[C@H]1CN(C)Cc1ccc(C(F)(F)F)cc1 | 28.8 | –
23 | Cc1cccc(-c2ccc([C@H]3[C@@H](CO)N4CCCCN(S(=O)(=O)c5cccc(C)c5)C[C@@H]34)cc2)c1 | 2.57 | –
24 | C[C@@H]1CN([C@H](C)CO)C(=O)c2cc(NS(=O)(=O)c3ccc(F)cc3)ccc2O[C@@H]1CN(C)Cc1ccc(C(F)(F)F)cc1 | 17.4 | –
25 | C[C@@H]1CN([C@H](C)CO)C(=O)c2c(c3ccccc3n2C)-c2ccccc2CO[C@@H]1CN(C)S(=O)(=O)c1ccc(C(F)(F)F)cc1 | 15.9 | –
26 | C[C@@H]1CCCCO[C@@H](CN(C)S(=O)(=O)c2ccc(Cl)cc2)[C@H](C)CN([C@@H](C)CO)C(=O)c2cc(NS(=O)(=O)c3ccc(Cl)cc3)ccc2O1 | 13.5 | –
27 | C[C@H](CO)N1C[C@H](C)[C@H](CN(C)S(=O)(=O)c2cccs2)OCCCC[C@H](C)Oc2ccc(NC(=O)NC3CCCCC3)cc2C1=O | 18.3 | –
28 | Cc1ccc(S(=O)(=O)Nc2ccc3c(c2)C(=O)N([C@@H](C)CO)C[C@H](C)[C@@H](CN(C)Cc2ccc(Cl)c(Cl)c2)OCCCC[C@@H](C)O3)cc1 | 6.87 | –
29 | C[C@@H]1CCCCO[C@@H](CN(C)Cc2ccc(Cl)c(Cl)c2)[C@H](C)CN([C@H](C)CO)C(=O)c2cc(NS(=O)(=O)c3ccc(F)cc3)ccc2O1 | 10.1 | –
